# From PubChem BioAssay
# HSF1 inhib: HSF1 inhibition; NIH3T3-HGL HSE-luciferase, MG132-induced, luminescence 8 h; active compounds read low; activity change, negative = inhibition, % at 7.5 µM (by protocol); 300,000 compounds, 0.77% hits;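 active means more than half of replicate wells show activity change below -50%, luminescence cut by over half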;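 further: luciferase reports HSF-1 transcriptional activity via heat shock element; 0% = median of DMSO wells and -100% = zero luminescence signal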
# NALP1 inh: inhibitors of NALP1 inflammasome in yeast. S. cerevisiae NALP1/ASC/caspase-1 growth, X-gal OD620, 72 h. inhibition, % at 10 µM. 280,000 compounds, 0.61% hits; in the data active means inhibition mostly above about 24%, no sharp cut-off; inactive means mostly below about 32%
# Hsp70 activator: transcriptional activators of Hsp70. 200,000 compounds, 0.04% hits. AID 1203. activation, % at 10 µM. HeLa Hsp70 promoter luciferase reporter, luminescence; scaled: vehicle 0, proteasome-inhibitor control 100%;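 active means activation above the mean across all tested compounds plus 3 SD, cutoff set per campaign, cut at about 5.5% in these data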;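 further: 100% = MG132 at 30 µM as the positive control and 0% = DMSO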
# HSF-1 act: increases HSF-1 driven luciferase reporter signal; NIH3T3-HGL HSF-1 luciferase reporter, MG132, 8 h; 100% = twice DMSO control signal; activation, % at 9 µM; 300,000 compounds, 1.7% hits; AID 504408;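 active means mean replicate activation of at least 50% with a set share of replicates each reaching 50%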;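 further: 0% = median of the neutral control wells and 100% = twice that signal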
# HSP90 inh: blocks HSP90-mediated luciferase refolding in reticulocyte lysate | Rabbit reticulocyte lysate, luciferase refolding luminescence, 3 h | inhibition, % at 5.6 µM | 290,000 compounds, 0.91% hits | AID 1789;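 active means inhibition above the screen-wide mean plus 3 SD, computed separately per campaign, cut at about 16% in these data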;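 further: 0% = DMSO wells and 100% = 60 µM geldanamycin wells; inhibitors lower the luminescence because luciferase stays unfolded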
# pCIP destab: p/CIP protein destabilization. decrease of EGFP signal, % at 10 µM. 290,000 compounds, 0.01% hits. F442A p/CIP-EGFP cells, EGFP fluorescence, 16 h. Q05BA5. AID 1984;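 active means EGFP signal decrease of at least 30% at 10 µM or well 3 SD below plate mean, unless failing retest; inactive means the rest, including hits failing retest or dose response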
# HSP90 inh confirm: HSP90 inhibition, confirmation assay | shares compounds with HSP90 inh | rabbit reticulocyte lysate, luciferase refolding luminescence, 3 h | inhibition, % at 5.9 µM | 2,300 compounds, 64% hits | AID 1846; in the data active means inhibition above about 18%;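 further: 0% = vehicle wells and 100% = reference inhibitor wells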
# FLuc counter: counter-screen for HSP90 inhibitors: inhibitors of firefly luciferase. inhibition, % at 5.9 µM. purified native firefly luciferase, luminescence. shares compounds with HSP90 inh. 2,300 compounds, 48% hits;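 active means inhibition above the mean inhibition of all tested sample wells plus 3 SD, cut at about 10% in these data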;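 further: 0% = DMSO with luciferase and 100% = wells lacking luciferase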
# Target sequence (P08659 whole entry, looked up): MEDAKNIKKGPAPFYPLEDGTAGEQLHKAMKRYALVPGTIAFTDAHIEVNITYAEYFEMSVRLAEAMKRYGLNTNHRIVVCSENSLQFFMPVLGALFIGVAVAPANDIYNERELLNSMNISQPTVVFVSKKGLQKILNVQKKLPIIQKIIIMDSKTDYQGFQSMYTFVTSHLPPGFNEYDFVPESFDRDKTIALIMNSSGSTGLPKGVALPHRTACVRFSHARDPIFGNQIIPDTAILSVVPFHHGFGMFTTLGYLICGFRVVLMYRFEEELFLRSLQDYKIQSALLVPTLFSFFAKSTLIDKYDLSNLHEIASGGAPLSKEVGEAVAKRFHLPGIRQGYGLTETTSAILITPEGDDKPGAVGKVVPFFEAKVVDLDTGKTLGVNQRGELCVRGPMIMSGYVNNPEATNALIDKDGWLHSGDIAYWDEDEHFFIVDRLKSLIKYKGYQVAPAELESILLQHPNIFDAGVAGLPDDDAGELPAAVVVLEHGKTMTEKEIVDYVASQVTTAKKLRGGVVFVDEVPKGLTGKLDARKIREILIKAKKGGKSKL
# The depositor's hits bear a star; ? = inconclusive; · = no result shown. Sampled rows, rich in hits. Any-hit rate of the full collection: about 3.8%.
SMILES,HSF1 inhib,NALP1 inh,Hsp70 activator,HSF-1 act,HSP90 inh,pCIP destab,HSP90 inh confirm,FLuc counter
O=C(NN1CCOCC1)c1ccccc1,4.4,-8.3,·,29.1,2.3,-14.1,·,·
Cc1cccc(C(=O)O/N=C(\N)c2ccccn2)c1,-49.1,6.8,·,-52.3,61.3*,14.7,60.6*,82.6*
CCc1cc(C(=O)Nc2ccc(S(=O)(=O)NC3=NCCCCC3)cc2)sc1C,-0.1,·,·,10.8,·,·,·,·
O=C(Nc1ccc2c(c1)nc1n2CCSC1)c1ccco1,7.1,-14.3,-0.4,30.4,35.2*,-19.5,44.6*,20.3*
CC(C)Oc1ccc(CCC(=O)NNC(=S)Nc2ccccc2)cc1,-8.6,-6.9,·,3.5,18.1*,-16.7,-5.5,-9.7
O=C(O)c1ccc(-c2nc3ccccc3s2)o1,7.8,·,·,15.4,63.3*,4.4,79.7*,23.8*
CC(C)c1ccc(NC(=O)c2cc(Br)ccc2Br)cc1,14.8,17.6,-0.1,8.1,-2.5,-11.7,·,·
COc1ccc(C(=O)OCCOc2ccccc2C(C)=O)c(O)c1,-3.0,6.7,-0.5,2.6,28.2*,10.4,6.8,-4.4
COc1ccc2nc3ccccc3nc2c1NC(=O)c1ccc(Cl)cc1Cl,-1.7,13.1,-0.3,-4.1,-5.8,-1.3,·,·
O=C(COC(=O)CCc1ccccc1)Nc1ccccc1OC(F)F,-9.0,·,·,-1.7,-2.8,-5.3,·,·
O=C(Nc1cc(Cl)ccc1Cl)c1ccco1,-5.6,13.3,·,1.4,0.8,-12.8,·,·
CN(C)c1ccc(-c2nc3cc(N)ccc3o2)cc1,-11.6,4.4,·,-22.6,29.5*,0.7,55.0*,51.5*
O=C(NCc1ccncc1)C1CCN(S(=O)(=O)c2ccc(F)cc2)CC1,-0.5,14.6,·,25.6,3.1,-19.7,·,·
COc1cc(NS(=O)(=O)c2c(C(=O)N3CCOCC3)c(C)n(C)c2C)cc(OC)c1OC,-4.3,8.3,·,1.2,-0.2,7.3,·,·
O=[N+]([O-])c1ccc2nc(/C=C/c3ccc(Cl)cc3)[nH]c2c1,-22.6,-18.3,0.1,-27.4,27.9*,3.7,5.7,0.6
COc1ccc(N(CCCN2C(=O)c3cccc4cccc(c34)C2=O)C(=O)c2ccncc2)cc1,-1.0,0.5,-0.1,-4.2,1.5,0.1,·,·
CC(C)c1onc(C(=O)N2CCN(c3ccccc3)CC2)c1[N+](=O)[O-],-2.4,·,·,-3.8,-0.1,-13.7,·,·
NNc1nc(-c2ccccc2)cc(-c2ccc(Br)cc2)n1,1.3,-1.9,·,8.7,2.0,-8.3,·,·
Cc1ccc(Nc2nc(N)c3ccccc3n2)cc1C,2.5,22.4,·,2.9,26.3*,-12.5,53.5*,36.8*
CC(NC(=O)c1cc(-c2ccncc2)nc2ccc(Br)cc12)C1CCCO1 (configuration not stated),2.4,4.0,·,-5.2,4.1,-11.1,·,·
COc1cccc2c1C(=O)c1ccc3ccccc3c1C2=O,15.8,1.7,-0.2,12.6,26.1*,0.2,-1.0,-23.6
COc1ccc(-c2cc3nc4n(c(=O)c3s2)CCC4)cc1,-5.5,-1.8,-0.5,13.8,29.8*,-1.7,80.2*,67.7*
CCOc1cccc(-c2c(C(=O)N/N=C/c3ccoc3)nnn2-c2nonc2N)c1,-2.9,18.8,·,12.6,0.2,-0.4,·,·
CC1CCN(C(=O)c2cc3c(ccc4ccccc43)o2)CC1,-7.0,2.8,·,-7.0,24.6*,0.2,48.9*,34.2*
CCC(CO)NCc1ccccc1OC(C)C (configuration not stated),-0.8,14.0,-0.2,-3.3,1.0,-8.7,·,·
SMILES,HSF1 inhib,NALP1 inh,Hsp70 activator,HSF-1 act,HSP90 inh,pCIP destab,HSP90 inh confirm,FLuc counter
COc1ccc(-c2nc(-c3cccnc3)no2)cc1,13.0,·,·,43.7,7.9,-16.3,·,·
CCOc1ccccc1N(CC(=O)Nc1cccc2ccccc12)S(C)(=O)=O,1.7,17.4,·,2.8,0.9,-4.0,·,·
COc1ccc(S(=O)(=O)N2CCC(c3cc(-c4cccc5ccccc45)n[nH]3)CC2)cc1,12.8,12.3,-0.4,18.1,3.1,-2.2,·,·
Cc1ccc(CCNS(=O)(=O)c2cc3c(cc2C)n(C)c(=O)c(=O)n3C)cc1,9.2,12.4,·,7.0,2.6,-1.4,·,·
CCOc1ccc(N(CC(=O)NCCSCc2ccc(Cl)cc2)S(C)(=O)=O)cc1,13.5,13.4,·,12.3,-0.4,7.6,·,·
COc1ccc(-c2nsc3c(N4CCCCC4)ncnc23)cc1,-80.1*,6.1,-0.5,-83.0,61.4*,-14.0,82.0*,62.6*
Cc1ccc(S(=O)(=O)NCCC(=O)N2CCOCC2)cc1C,0.9,·,·,-8.8,·,·,·,·
O=C(CCl)N(C1CCCC1)C1CCS(=O)(=O)C1 (configuration not stated),0.0,9.3,·,-10.6,-0.9,0.1,·,·
CCCC(=O)Nc1sc(-c2ccccc2)c(-c2ccccc2)c1C(=O)O,-7.5,·,·,-14.1,·,·,·,·
N/C(=N\NC(=O)Nc1ccc(Cl)cc1)c1ccccn1,4.5,-0.5,·,-10.6,23.6*,-2.9,-4.3,-16.5
CC1CCN(C(=O)N2c3ccccc3Sc3ccccc32)CC1,11.8,12.7,-0.2,21.6,19.1*,-3.7,8.3,2.4
CC(=O)c1ccccc1OCc1ccc(S(=O)(=O)Cc2ccccc2)cc1,-6.2,4.6,·,-15.0,-3.2,-22.9,·,·
COc1ccc(NC(=S)NNC(=O)Cn2nc([N+](=O)[O-])cc2C)cc1,2.8,15.1,-0.3,15.3,40.7*,-1.6,4.4,1.0
CCOC(=O)Cc1csc(NC(=O)CSc2cc(Cl)ccc2Cl)n1,6.3,-0.2,-0.3,18.2,2.3,-8.5,·,·
CCOC(=O)c1c(NC(C)=O)sc2c(O)cccc12,3.6,29.3,-0.3,5.0,-1.8,-11.1,·,·
COc1ccccc1N1CCN(C(=S)Nc2cccc(C)c2)CC1,?,2.0,-0.2,-48.3,27.1*,2.1,29.5*,1.2
CCOC(=O)c1csc(NC(=O)c2ccc(OCC)cc2)n1,13.1,-5.4,-0.2,25.0,41.6*,-4.9,75.0*,-13.7
COc1ccc(Cn2ccnc2)cc1[N+](=O)[O-],-0.7,30.5,-0.4,0.8,-0.2,0.6,·,·
CC(C)C(=O)Nc1ccc(NC(=O)c2ccccn2)cn1,3.8,7.7,-0.7,31.9,37.4*,-2.4,37.4*,26.6*
COc1ccc(C)cc1S(=O)(=O)N(C)CC(=O)N1CCC(C(N)=O)CC1,-4.8,6.1,0.0,-4.4,-0.3,-5.2,·,·
Cc1c(CC(=O)N[C@H](C(=O)O)C(C)C)c(=O)oc2cc3c(cc12)CCC(C)(C)O3,2.6,1.5,·,16.9,27.4*,-11.9,34.6*,14.2*
CC(=O)Nc1cccc(NC(=O)c2ccc(COc3ccccc3)cc2)c1,27.6,-7.5,·,37.1,2.8,-4.4,·,·
CCn1nnnc1SCC(=O)NCc1ccc2c(c1)OCO2,-1.5,33.5,-0.1,-4.1,0.1,0.5,·,·
